Data taken from PubChem BioAssay (NCI).
This is part of a sample that, as a whole, favours compounds with a hit. Of some 83,000 tested, about 20% had one in any assay.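 A percent growth of 40 corresponds to 60% growth inhibition; 0 means no net growth; -100 means all cells died. Active threshold: below 10.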 Activity calls are given as the source filed them.

Each compound was assayed on OVCAR-3 ovarian (assay: NCI-60 one-dose screen, 48 h (100 = growth as untreated, 0 = no growth, -100 = all killed)). Details: 10 µM unless noted.
Description: Growth inhibition of the OVCAR-3 human tumor cell line is measured as a screen for anti-cancer activity. Cells are grown in 96 well plates and exposed to the test compound for 48 hours. Compounds are tested at a single concentration, which is 10^-5 M for most compounds. The reported endpoint is percent growth (GI% or GIPRCNT), where numbers from 0 - 100% represent growth inhibition, and numbers from -100% - 0 represent cell death. For example, a value of 40 represents 60% growth inhibition. A value of 0 means no net growth occurred over the course of the experiment. A value of -40 indicates 40% of cells at the beginning of the experiment died by the end of the experiment. A value of -100 means all cells are dead at the end of the experiment.
NCI-60 Human Tumor Cell Lines Screen was performed using the standard one-dose NCI protocol, which is described in more detail at https://dtp.cancer.gov/discovery_development/nci-60/default.htm.
Compounds with GIPRCNT values below 10 were considered active. Activity score was based on GIPRCNT using the following formula: […]
Score is 0 for GIPRCNT values of 100 or above, 50 for GIPRCNT values of 0, and 100 for GIPRCNT values of -100.

With O=[N+]([O-])c1cccc(/C=N\Nc2ccccc2)c1 as the compound, how does the growth read?
Its growth is 73.1% (inactive).

Which growth does the source give for COC(=O)CNc1nc(N(C)O)nc(N(C)O)n1 here?
The growth was -6.47% (active).

Which growth does the source give for Cc1ccnc2c(OCc3ccccc3)cccc12 here?
Its growth is 92.8% (inactive).

Nc1ccc(Cl)cn1 was tested. Which growth did it give?
Its growth is 106% (inactive).

Which growth does the source give for CCCCC[C@H]1CC=C2C(=O)C(Cl)=C[C@@H]2CC=CCCCC(=O)O[C@@H](CCCCC)CC=C2C(=O)C(Cl)=C[C@@H]2CC=CCCCC(=O)O[C@@H](CCCCC)CC=C2C(=O)C(Cl)=C[C@@H]2CC=CCCCC(=O)O1 here?
The growth was 17.3% [8 µM] (inactive).

Which growth does the source give for Cn1c2ccccc2c2c3c(c4c5cccnc5[nH]c4c21)C(=O)N(O)C3=O here?
The growth was 54.7% (inactive).

How did the growth turn out when COC(=O)[C@]12CC[C@@H](C)[C@H](C)[C@@H]1C1=CC[C@@H]3[C@@]4(C)C[C@@H](OC(C)=O)[C@H](OC(C)=O)[C@@](C)(COC(C)=O)[C@@H]4[C@H](O)C[C@@]3(C)[C@]1(C)CC2 was run?
The growth was 15% (inactive).

Cc1cc2nc3c4cc([N+](=O)[O-])cc([N+](=O)[O-])c4n(CCN(C)C)c3nc2cc1C was tested. Which growth did it give?
The growth was 92.6% (inactive).

With Cc1[c-]onc1C.Cc1[c-]onc1C.[Ag].[Ag].[NH-]S(=O)(=O)c1ccc(N=Nc2cc(N=Nc3ccc(S([NH-])(=O)=O)cc3)c3c(NC(=O)C(Cl)Cl)cccc3c2OC(=O)C(Cl)Cl)cc1 as the compound, how does the growth read?
The growth was 59.7% (inactive).

Which growth does the source give for c1csc(-c2nc(-c3cc4ccccc4c(N4CCOCC4)n3)cs2)c1 here?
The growth was 111% (inactive).

Which growth does the source give for CCSc1ncnc2c1ncn2C1OC(CO)C(O)C1O (stereo not given) here?
Its growth is 23.4% (inactive).

CCCCCC1CCCCN1C(=O)OCC (stereo not given) was tested. Which growth did it give?
Its growth is 109% (inactive).

With O=c1[nH]ncc(Br)c1Br as the compound, how does the growth read?
Its growth is -100% (active).

Which growth does the source give for COc1ccc2nc(-c3c(-c4ccccc4)nc4ncccn34)[nH]c2c1 here?
Its growth is 108% (inactive).

For COC(=O)[C@]12CC[C@@H](C(C)=O)[C@@H]1[C@H]1CC[C@@H]3[C@@]4(C)C/C(=C/c5cccnc5)C(=O)C(C)(C)[C@@H]4CC[C@@]3(C)[C@]1(C)CC2, which growth is on record?
The growth was 49% (inactive).

Which growth does the source give for Cn1cc(-c2csc(-c3cn(CCCN4CCCCC4)c4ccc(Br)cc34)n2)c2cccnc21 here?
Its growth is -75.6% (active).

How did the growth turn out when CC(=O)Oc1ccccc1C(=O)/C=C/c1cccc([N+](=O)[O-])c1 was run?
The growth was 66.4% (inactive).

With O=C1CCC/C=C\C[C@H]2C=C(Cl)C(=O)/C2=C/C[C@H](CCCCC(F)(F)F)OC(=O)CCC/C=C\C[C@H]2C=C(Cl)C(=O)/C2=C/C[C@H](CCCCC(F)(F)F)O1 as the compound, how does the growth read?
Its growth is -81.3% [7.5 µM] (active).

For Nc1nc(N)c2nc3c(nc2n1)CCCCCCCCCC3, which growth is on record?
Its growth is 81.9% (inactive).

With O=[N+]([O-])c1ccc(N/N=C(\C(=N/Nc2ccc([N+](=O)[O-])cc2[N+](=O)[O-])c2ccccc2)c2ccccc2)c([N+](=O)[O-])c1 as the compound, how does the growth read?
Its growth is 84% (inactive).

For O=C1c2cccc3cccc(c23)C(=O)N1CC#Cc1ccc2c3c(cccc13)C(=O)N(CCN1CCNCC1)C2=O, which growth is on record?
Its growth is 106% (inactive).

Which growth does the source give for CC(C)(C)c1[nH]nc2c1C(c1cc3ccccc3[nH]c1=O)Nc1cc(C(=O)OCc3ccccc3)ccc1N2 (stereo not given) here?
The growth was 49.2% (inactive).

How did the growth turn out when COc1ccc2nc(-c3cc(-c4cc(OC)c(OC)c(OC)c4)n[nH]3)[nH]c2c1 was run?
Its growth is -29% (active).

For O=C1C=Cc2ncccc2C1=O, which growth is on record?
Its growth is 64.4% (inactive).

How did the growth turn out when C=C(C)[C@@H]1CC[C@]2(CN)CC[C@]3(C)[C@H](CC[C@@H]4[C@@]5(C)CCC(=O)NC(C)(C)[C@@H]5CC[C@]43C)[C@@H]12 was run?
Its growth is 88% (inactive).

How did the growth turn out when NCCn1cc(-c2nc(-c3c[nH]c4ncccc34)cs2)c2cc(Br)ccc21 was run?
The growth was 82.4% (inactive).

CCCCCCCC(=O)SCC/C=C/[C@@H]1CC(=O)NCc2cccc(n2)CN(Cc2ccc3ccccc3c2)CC(=O)N[C@@H](C(C)C)C(=O)O1 was tested. Which growth did it give?
The growth was 47.3% (inactive).

Which growth does the source give for Cn1cc(-c2nc(-c3cn(C)c4ncccc34)cs2)c2ccccc21 here?
Its growth is -17.8% (active).

With COc1cc2nc(Cl)nc(Nc3cccc(C(=O)/C=C/c4ccc(F)cc4)c3)c2cc1OC as the compound, how does the growth read?
Its growth is 43.4% (inactive).

For C/C(=C(/c1ccccc1)c1ccc(N2C(=O)c3cccc4c(NCc5ccccc5)ccc(c34)C2=O)cc1)c1ccccc1, which growth is on record?
Its growth is 110% (inactive).

Which growth does the source give for Cc1cccc(C)c1NC(=O)CSC(=S)N1CCN(CCOCCO)CC1 here?
Its growth is 102% (inactive).

How did the growth turn out when Cc1cc(Cl)nc(N(CCNc2ccnc3cc(Cl)ccc23)Cc2ccco2)n1 was run?
The growth was -41.2% (active).

Cc1cc(N(CCCNc2ccnc3cc(Cl)ccc23)Cc2ccco2)nc(N2CCN(C)CC2)n1 was tested. Which growth did it give?
Its growth is 56.6% (inactive).

For Cc1ccc(Nc2c(C(N)=O)cnc3ccc(S(=O)(=O)Nc4cc(C)on4)cc23)cc1, which growth is on record?
The growth was 103% (inactive).

How did the growth turn out when Cc1cc(N(CCCNc2ccnc3cc(Cl)ccc23)Cc2ccco2)nc(Cl)n1 was run?
The growth was 66.1% (inactive).

Which growth does the source give for O=S(=O)(NCCNc1cc(-c2cn(-c3ccccc3)nc2-c2cccc(O)c2)ccn1)c1ccc(Cl)cc1 here?
Its growth is 43.2% (inactive).

For CC[C@]12C=CCN3CC[C@@]4(c5cc([C@H]6CCC(=O)N6)c(OC)cc5N(C)[C@H]4[C@@](O)(C(=O)OC)[C@@H]1OC(C)=O)[C@@H]32, which growth is on record?
The growth was 112% [2.5 µM] (inactive).

With COc1ccc(/C=C/C(=O)NCCO)cc1 as the compound, how does the growth read?
The growth was 101% (inactive).

COc1ccc(C(=O)c2cc(OC)c(OC)c(OC)c2)cc1/C=C/C(=O)c1cc(OC)c(OC)c(OC)c1 was tested. Which growth did it give?
Its growth is 99.3% (inactive).

C=C1C(=O)O[C@H]2[C@H]1CC/C(COC(=O)NCc1c[nH]c3ccccc13)=C\CC[C@@]1(C)O[C@@H]21 was tested. Which growth did it give?
The growth was 2.08% (active).
